Screening results: PubChem BioAssay, National Center for Advancing Translational Sciences (NCATS)
FMDV inh: foot and mouth disease virus antiviral activity; Potency, µM (doses to about 57.9 µM), for the others: at the highest dose activity change, negative = inhibition, usual class: inhibitors; FMDV antiviral cell-based qHTS; actives 1.2% (n = 410,000); AID 1159524; calls by dose curve; tested in HEK293T cells; further: read-out not given here; potency means the concentration at half of the fitted maximal effect; nearly all actives have a fitted effect of over 45% in size
LASV entry inh: blocks Lassa virus binding to or entry into cells; Lassa virus pseudotype entry inhibition, cell reporter; Potency, µM (doses to about 37.9 µM), without a hit: top-dose activity change, negative = inhibition, most hits filed as inhibitors; actives 1.2% (n = 300,000); AID 540256; calls by dose curve; tested in HEK293 cells; further: potency means the concentration at half of the fitted maximal effect; nearly all actives have a fitted effect of over 50% in size
HCV inhibitor: HCV inhibition | actives 3.4% (n = 340,000) | AID 651820 | Huh7.5.1 HCVcc-Cre infection, luciferase reporter, 44 h | Potency, µM (series often up to 41.8 µM), for the others: at the top dose activity change, negative = inhibition, usual class: inhibitors; active means well fitted inhibition curve with a large enough effect; inconclusive means small, poorly fitted or top-dose-only effect, or another doubt; inactive means no such curve, though single readings can be large or run the other way; further: potency means the concentration at half of the fitted maximal effect
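Cells (1,000/well) were plated 4 h before compound, then infected with HCVcc-Cre virus (~0.5 moi). After 44 h further culture, infection was read as luciferase luminescence following a 15 min substrate incubation at room temperature.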
HCMV inh: inhibitors of human cytomegalovirus | HFF cells, HCMV-luciferase reporter, 72 h; hits give low values | activity change, negative = inhibition, % at 57.5 µM | actives 4.5% (n = 410,000); in the data active means activity change below about -60%; inconclusive means no clear call, values can overlap the other calls; inactive means above about -39%
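HFF cells seeded 16 h at 37C, treated with compounds, infected with luciferase-reporter HCMV at MOI 1 PFU/cell; luciferase read at 72 h post infection, normalized to buffer-only and Salinomycin controls.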
MARV entry inh: blocks Marburg virus binding to or entry into cells; Marburg virus pseudotyped entry inhibition, cell reporter; Potency, µM (doses to about 37.8 µM), for inactives: top-dose activity change, negative = inhibition, hits mostly inhibitors; actives 1.8% (n = 300,000); calls by dose curve; tested in HEK293 cells; further: potency means the concentration at half of the fitted maximal effect
An asterisk follows results filed as active; ? = inconclusive; . = not tested or not shown; + = active, no number; [ ] = dose if it differs, or a comment. Most compounds without a hit are left out; they make up all but 7.9% or so of the library. On the % scale 0 is the no-effect control and ±100 the full control effect.

SMILES	FMDV inh	LASV entry inh	HCV inhibitor	HCMV inh	MARV entry inh
Cc1cc(C)c(NC(=O)Cn2c(=O)n(Cc3ccc(C(=O)NCc4ccco4)cc3)c(=O)c3sccc32)c(C)c1	-3%	?	.	-76*	-27%[46.1 µM]
CCOC(=O)c1sc(N)c(C(=O)OCC)c1COC(=O)C1CC(=O)N(Cc2ccco2)C1 (stereo not drawn)	-12%	10%	13µM*	29	-11%
CCOc1ccccc1CNC(=O)c1ccc(NC(=O)N2CCSc3ncccc32)cc1	?	-24%[46.1 µM]	.	+	.
Cc1cc(=O)[nH]c(Nc2cccc(Cl)c2C)n1	39%	.	18%	-20	.
COc1cccc(CNc2nc3cc(-c4ccsc4)sc3c(=O)n2C)c1OC	32µM*	.	.	-68*	.
CCOc1ccc(CCN2C(=S)N([C@@H](Cc3ccc(O)cc3)CN3CCCC3CN3C(=S)NC[C@@H]3Cc3ccc(O)cc3)C[C@@H]2CC(C)C)cc1 (stereo partly drawn)	?	.	4.5µM*	-80*	.
COc1ccc(-c2ccc3[nH]c4c(c3c2)CCN2C(=O)[C@@H]([C@H](C)O)[C@@H](N(C)C(=O)Nc3ccccc3)C[C@@H]42)cc1	-6%	.	.	4	.
O=C(Nc1ccc2nc(-c3ccc4nc[nH]c4c3)[nH]c2c1)c1cccs1	4%	0%	-26%	-21	31%
CCc1c(C)nc2ncnn2c1N1CCCC(C(=O)NCCc2ccc(OC)cc2)C1 (stereo not drawn)	?	-20%	?	-68*	-19%
CC1CCc2c(sc3ncnc(SCC(=O)N(C)C4CCS(=O)(=O)C4)c23)C1 (stereo not drawn)	-6%	.	-14%	+	.
CN1CCN(c2ccc(Cl)cc2NC(=O)c2ccc(S(=O)(=O)N(C)C)cc2)CC1	6%	-3%	11%	77	?
Cc1cc(C)n(C(C[N+](=O)[O-])c2ccc(Cl)cc2)n1 (stereo not drawn)	?	-2%	17%	-105*	-20%
CC1CCCCN1S(=O)(=O)c1ccc(S(=O)(=O)N2CCN(C)CC2)cc1 (stereo not drawn)	-4%	.	4%	-26	0%[46.1 µM]
O=C(OCc1cn([C@H]2C[C@H](c3ccccc3)N(CC3CCCCC3)C[C@@H]2O)nn1)c1ccccc1	-1%	.	.	3	.
CCC(=O)Nc1nc2c(OC)ccc(OC)c2s1	-17%	.	11µM*	29	.
S=C(NC1CCCC1)N1CCN(c2ccccn2)CC1	0%	6%	7%	-62*	23%
COC(=O)C[C@@H]1C=C[C@H](NC(=O)Nc2cc(F)ccc2F)[C@@H](CO)O1	-9%	.	.	16	.
CCOC(=O)C1=C(C)N=c2s/c(=C\c3ccncc3)c(=O)n2C1c1ccc2c(c1)OCO2 (stereo not drawn)	25µM*	-14%	?	-13	-14%
Cn1c(SCC(=O)c2cc3ccccc3o2)nnc1-c1ccccc1	17%	.	?	-60*	.
O=C1CN(C(=O)COC(=O)CCC(=O)c2ccc(F)cc2)c2ccccc2N1	2%	.	12%	-10	.
COc1cccc(Nc2ncc3ncc(=O)n(CCc4ccccc4)c3n2)c1	-3%	.	.	.	.
Cc1ccc(NC(CNS(=O)(=O)c2ccc(Cl)cc2)c2ccccc2)cc1 (stereo not drawn)	-12%	?	?	-80*	?
CN1CCN(C(=O)CCCN2C(=O)/C(=C/c3ccccc3)SC2=S)CC1	-13%	?	-10%	-94*	?
OC(CN(c1ccccc1)c1ccccc1)Cn1cnc2ccccc21 (stereo not drawn)	32µM*	-6%	?	?	?
COc1cc(=O)n2c(c1C(=O)NCc1ccco1)CCN(Cc1cc3ccccc3[nH]1)CC2	-11%	.	.	.	.
SMILES	FMDV inh	LASV entry inh	HCV inhibitor	HCMV inh	MARV entry inh
Brc1cc2ccccc2[n+](Cc2ccccc2)c1	-8%	.	?	-101*	.
O=C(NC(=S)Nc1ccc(Oc2ccc(Cl)cc2)cc1)c1ccccc1	-21%	0%	?	-87*	2%
Cc1ccc([C@H]2C[C@H](O)[C@@H](n3cc(-c4ccc(F)cc4)nn3)CN2Cc2cccs2)cc1	-14%	?	.	-39	.
N/C(=N\OC(=O)COc1ccc(Cl)cc1Cl)c1ccccn1	-4%	.	-18%	-24	.
Cc1ccc(C(=O)O)cc1NC(=O)Nc1cccc2ccccc12	5%	.	15%	1	.
CCc1nc2ccc(C(=O)NCCCN3CCN(c4ccccc4F)CC3)cc2nc1CC	0%	?	4.5µM*	23	10µM*
Cc1ccc(CNC(=O)[C@H](C)[C@H]2C[C@]2(C)[C@H](NC(=O)OCc2ccccc2)c2ccccc2)o1	-10%	-20%	-10%[8.37 µM]	.	10µM*
CC1CCN(S(=O)(=O)c2ccc3nc(Nc4ccc(C#N)cc4)ccc3c2)CC1	?	-2%[46.1 µM]	.	?	.
CCCC[C@H]1CN2[C@H](c3ccc(Br)cc3)[C@H](C)CC[C@H]2C(=O)O1	.	.	.	.	2%[14.2 µM]
O=C(Nc1scc(-c2ccc(Br)cc2)c1C(=O)O)c1ccccc1F	12%	?	7%	-22	3.2µM*
Cc1ccc(C)c(N2CCN(c3ncnc4c3nc3n4CCCC3)CC2)c1	?	16%[46.1 µM]	.	48	.
CC(=O)c1nn(-c2cccc(Br)c2)cc1C(=O)c1ccc(C)cc1	8%	?	?	-69*	-30%
COC(=O)C(c1ccccc1)(c1cn(C)c2cc(Br)ccc12)C(Nc1ccccc1)c1ccccc1 (stereo not drawn)	.	.	.	-7	.
Cc1cccc(CCNC(=O)C2CCN(S(=O)(=O)c3ccccc3)CC2)c1	-18%	-19%	-4%	-68*	-4%[46.1 µM]
COc1ccccc1N1CCN(S(=O)(=O)CCNC(=O)C23CC4CC(CC(C4)C2)C3)CC1	14µM*	.	?	-13	.
Cc1ccc(N/C(N)=N/c2nc(C)cc(C)n2)cc1	0%	12%	10%	-4	-35%
CC12CCC3c4ccc(OCc5ccccc5)cc4CCC3C1CC(O)C2O (stereo not drawn)	8%	.	.	.	.
COc1ccc(-c2cc(C(F)F)n3ncc(C(=O)n4ccnc4C)c3n2)cc1	14µM*	-15%	-5%	145	?
COc1ccc(NC(=O)CSc2nnc(-c3ccc(OC)cc3)s2)cc1	41%	-14%[46.1 µM]	.	19	.
Cc1ccc(CNS(=O)(=O)c2cc(C(=O)Nc3cccc(C(F)(F)F)c3)ccc2F)cc1	-6%	4%[46.1 µM]	.	4	.
